According to PubChem BioAssay (NCI):
Compounds without any hit were thinned out: in the full panel of roughly 83,000, 20% have a hit.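 Results are percent growth after 48 hours of single-concentration exposure. 100 means growth as in untreated cells, lower positive values show inhibition; negative values down to -100 show cell death.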 Active and inactive are the calls of the source. How the source made its calls: active means growth percent below 10; inactive means the rest.

Key:
Experiment in all cases: NCI-60 one-dose screen, 48 h (100 = growth as untreated, 0 = no growth, -100 = all killed)
[1] = system: HOP-92 NSCLC; settings: 10 µM unless noted
[2] = system: NCI-H522 lung; settings: 10 µM unless noted
[3] = system: K-562 leukemia; settings: 10 µM unless noted
[4] = system: MALME-3M melanoma; settings: 10 µM unless noted
[5] = system: SNB-19 CNS; settings: 10 µM unless noted
[6] = system: U251 CNS; settings: 10 µM unless noted
[7] = system: EKVX NSCLC; settings: 10 µM unless noted
[8] = system: TK-10 renal; settings: 10 µM unless noted
[9] = system: CCRF-CEM leukemia; settings: 10 µM unless noted
[10] = system: SR leukemia; settings: 10 µM
[11] = system: OVCAR-4 ovarian; settings: 10 µM unless noted
[12] = system: T-47D breast; settings: 10 µM unless noted
[13] = system: BT-549 breast; settings: 10 µM
[14] = system: MCF7 breast; settings: 10 µM unless noted
[15] = system: HCC-2998 colon; settings: 10 µM unless noted
[16] = system: COLO 205 colon; settings: 10 µM
[17] = system: RPMI-8226 leukemia; settings: 10 µM unless noted
[18] = system: SK-OV-3 ovarian; settings: 10 µM unless noted
[19] = system: OVCAR-3 ovarian; settings: 10 µM unless noted

Measured: growth

O=C(O)c1[nH]c(=O)[nH]c(=O)c1F
inactive: [1] 106% | [2] 88.9% | [3] 107% | [4] 113% | [5] 91.4% | [6] 87.2% | [7] 121% | [8] 78.6% | [9] 78.4% | [10] 91.7% | [11] 112% | [12] 104% | [13] 111% | [14] 109% | [15] 64.9%

ClCCN(CCCl)c1ccc(C=NCCc2c[nH]c3ccccc23)cc1
inactive: [2] 92.4% | [16] 106% | [3] 82.4% | [4] 76.7% | [5] 89.8% | [6] 72.6% | [7] 106% | [8] 88% | [9] 54.1% | [17] 85.6% | [11] 92.9% | [18] 81% | [19] 93.3% | [12] 80.6% | [15] 91.8%

CC(C)(C)N(Cc1ccccc1)N=O
inactive: [2] 90.3% | [16] 108% | [3] 101% | [4] 107% | [5] 97% | [6] 99.3% | [8] 102% | [9] 98.4% | [17] 99.2% | [11] 98.2% | [18] 96.2% | [13] 102% | [14] 97.7% | [15] 110%

CCC1CN1P(=O)(OCCOC)N1CC1CC (stereo unspecified)
inactive: [1] 98.4% | [16] 119% | [3] 109% | [4] 110% | [5] 104% | [6] 102% | [8] 123% | [10] 93.8% | [11] 109% | [18] 118% | [19] 119% | [12] 104% | [13] 106% | [14] 99.4%

CC1=C(SCCC(=O)OCC(=O)NCCC[Te]c2ccccc2)C(=O)c2ccccc2C1=O
active: [2] -6.75% | [4] -7.94% | [5] 9.54% | [6] -5.81% | [7] -3.84% | [9] 2.25% | [17] -8.41% | [18] -36.8% | [19] -25.6% | [13] -6.68% | [14] 3.85%
inactive: [16] 47.6% | [3] 10.2% | [8] 18.9% | [11] 87.4% | [12] 18.9% | [15] 10.1%

CCC(/C=C(C)/C=C/C(=O)c1c(O)c(-c2ccc(O)cc2)c[nH]c1=O)CO (stereo unspecified)
active: [3] 7.07% | [9] 7.28%
inactive: [1] 26.2% | [16] 124% | [5] 90.6% | [6] 67.6% | [7] 89.2% | [10] 19.9% | [19] 41.8% | [12] 92.6% | [14] 88.7%

O=CN1N=C(c2ccc3c(c2)OCO3)CC1c1sc(N(CCCl)CCCl)nc1Cl (stereo unspecified)
inactive: [2] 74.7% | [16] 104% | [3] 85.4% | [4] 106% | [5] 91% | [6] 98.6% | [7] 97.9% | [8] 95.3% | [9] 92.1% | [10] 87.6% | [11] 100% | [18] 90% | [19] 95.5% | [12] 84.1% | [13] 94.7% | [14] 88.9% | [15] 106%

ClCCN(CCCl)c1nc(Cl)c(C2CC(c3ccccc3)=NN2c2ccccc2)s1 (stereo unspecified)
inactive: [2] 75.1% | [16] 95.3% | [3] 68.3% | [4] 113% | [5] 79.9% | [6] 86.1% | [7] 89.5% | [8] 108% | [9] 88.9% | [10] 88.4% | [11] 87.1% | [18] 82.9% | [19] 99.9% | [12] 66.3% | [13] 99.3% | [14] 91.6% | [15] 110%

COC1=CC(=O)OC(CCc2ccc3c(c2)OCO3)C1 (stereo unspecified)
inactive: [2] 76.9% | [16] 108% | [3] 122% | [4] 136% | [5] 103% | [6] 89% | [7] 122% | [8] 102% | [9] 85.4% | [10] 122% | [17] 107% | [11] 106% | [19] 122% | [12] 94.7% | [13] 92.5% | [14] 86.9%

CC1(C)N=C(N)N=C(N)N1c1ccc(CCC(=O)Nc2cccc(S(=O)(=O)F)c2)cc1
inactive: [2] 91.1% | [16] 93.4% | [3] 26.2% | [5] 51.9% | [6] 42.3% | [7] 56.8% | [8] 98.9% | [10] 35.6% | [18] 101% | [19] 114% | [12] 98.4% | [13] 84.9% | [15] 67.5%
active: [4] -7.62%

O=S(=O)(c1ccc(Cl)cc1)C(Cl)(Cl)Cl
active: [4] 9.32%
inactive: [2] 11% | [16] 48% | [3] 19.6% | [5] 82.9% | [6] 52.1% | [7] 40.6% | [8] 50.6% | [9] 25.3% | [10] 15.1% | [17] 18% | [11] 61.6% | [18] 84.9% | [13] 34.1% | [14] 23.8% | [15] 18.3%

COc1cc2c(cc1OC)CN(C)C(C)C2 (stereo unspecified)
inactive: [2] 82.3% | [16] 102% | [3] 101% | [4] 95.9% | [5] 99% | [6] 101% | [7] 109% | [8] 101% | [9] 100% | [17] 105% | [11] 103% | [18] 103% | [19] 113% | [12] 97.3% | [13] 115% | [14] 95.5%

Nc1ccc(N)c2c1Oc1ccccc1O2
inactive: [1] 74.8% | [16] 106% | [3] 92.1% | [4] 111% | [5] 104% | [6] 94.3% | [7] 92.1% | [9] 30.3% | [17] 81% | [11] 110% | [18] 94.6% | [19] 99% | [12] 98.1% | [13] 97.9% | [14] 98% | [15] 108%

O=C(/C=C/c1ccccc1)N[C@@H](CO)Cc1cnc[nH]1
inactive: [1] 100% | [16] 104% | [3] 107% | [4] 110% | [5] 103% | [6] 101% | [8] 93.5% | [10] 93.6% | [17] 98% | [11] 96.8% | [18] 113% | [19] 112% | [12] 104% | [13] 103% | [15] 112%

CNC(=O)Oc1cccc(N(C)C)c1
inactive: [2] 89.1% | [16] 108% | [3] 102% | [4] 101% | [5] 102% | [6] 99.1% | [8] 108% | [10] 103% | [17] 101% | [11] 106% | [18] 99.7% | [19] 110% | [13] 94.1% | [14] 94.1% | [15] 111%

CC(=O)Oc1ccc(Cl)cc1
inactive: [1] 91.1% | [16] 107% | [3] 94.5% | [4] 96.7% | [5] 91.2% | [6] 97.8% | [7] 101% | [8] 97% | [9] 104% | [11] 97.3% | [18] 98.1% | [12] 94.2% | [13] 98.3% | [14] 87.4% | [15] 96.1%

CO[C@@H](c1ccccc1Cl)[C@H](C)OC(N)=O
inactive: [2] 94.2% | [16] 101% | [3] 104% | [4] 93.5% | [5] 96.7% | [6] 94.1% | [7] 100% | [8] 97.6% | [9] 82.6% | [10] 111% | [17] 110% | [11] 112% | [18] 102% | [12] 101% | [13] 97.2% | [14] 102% | [15] 91.5%

C[C@]12CC[C@@H]3C4=C(CC[C@H]3[C@@H]1CC[C@@H]2O)CC(=O)CC4
inactive: [2] 90.8% | [16] 117% | [3] 96.9% | [4] 116% | [5] 95.2% | [6] 96.8% | [7] 72% | [8] 113% | [9] 96.3% | [10] 97.5% | [17] 91.8% | [11] 111% | [18] 114% | [13] 122% | [14] 118% | [15] 104%

Cc1cc(C)nc(C)c1.[Cl][Hg][Cl]
active: [2] 3.42%
inactive: [16] 123% | [3] 83.6% | [4] 92.8% | [5] 104% | [6] 91.6% | [8] 108% | [9] 78.3% | [17] 98.9% | [11] 103% | [18] 110% | [19] 108% | [13] 100% | [14] 82.7% | [15] 114%

Oc1ccc2c3c1O[C@H]1c4[nH]c5ccccc5c4C[C@@]4(O)C(C2)N(CC2CC2)CC[C@]314
inactive: [1] 82.9% | [16] 96.9% | [3] 77.7% | [4] 122% | [6] 90.2% | [9] 89.7% | [10] 79.6% | [11] 96.5% | [18] 103% | [19] 89.1% | [12] 84.8% | [14] 99.7% | [15] 90%

CC(C)N=C(NC(C)C)N1CC1
inactive: [2] 98.2% | [16] 113% | [3] 124% | [4] 124% | [5] 115% | [6] 105% | [7] 102% | [8] 122% | [9] 116% | [10] 122% | [17] 121% | [11] 104% | [19] 109% | [12] 111% | [13] 114% | [14] 102% | [15] 103%
